Test results reported in the supplement of paper PMC4466140.

B1: unnamed (peptide)
chain: RTIRKLPLMSLSEYF

biological target: CaNbp2; assay: SPOT peptide array binding signal intensity (averaged, normalized) (arbitrary units (background-subtracted, floor 0; scale differs between SH3 domains)); higher = stronger binding of the SH3 domain to the peptide
In short: (§1)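 SH3 domains from four yeast species were expressed as GST fusions in E. coli BL21(DE3) and purified on glutathione Sepharose. Each was incubated at 10 μg/ml overnight at 4°C in TBS-based blocking buffer on cellulose membranes bearing synthetic 15-mer peptides, in which serines replaced cysteines. Bound protein was detected with anti-GST antibody, an HRP anti-mouse secondary and luminol, then imaged and quantified with Genespotter. The binding signal is the normalized, background-subtracted spot intensity averaged over replicates, in arbitrary units that are not the same from one domain to another.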

Row | Binder | SPOT peptide array binding signal intensity
1 | B1 | 571

biological target: CaRvs167; assay: as above
In short: as §1

Row | Binder | SPOT peptide array binding signal intensity
2 | B1 | 42.5

biological target: CaRvs167-3; assay: as above
In short: as §1

Row | Binder | SPOT peptide array binding signal intensity
3 | B1 | 4.75

biological target: CaSho1; assay: as above
In short: as §1

Row | Binder | SPOT peptide array binding signal intensity
4 | B1 | 668

biological target: CaSla1-D1-D2; assay: as above
In short: as §1

Row | Binder | SPOT peptide array binding signal intensity
5 | B1 | 152

biological target: CaSla1-D3; assay: as above
In short: as §1

Row | Binder | SPOT peptide array binding signal intensity
6 | B1 | 98.2

biological target: ScAbp1; assay: as above
In short: as §1

Row | Binder | SPOT peptide array binding signal intensity
7 | B1 | 23

biological target: ScBbc1; assay: as above
In short: as §1

Row | Binder | SPOT peptide array binding signal intensity
8 | B1 | 5.25

biological target: ScBem1-D1; assay: as above
In short: as §1

Row | Binder | SPOT peptide array binding signal intensity
9 | B1 | 48

biological target: ScBzz1-D1; assay: as above
In short: as §1

Row | Binder | SPOT peptide array binding signal intensity
10 | B1 | 15

biological target: ScBzz1-D2; assay: as above
In short: as §1

Row | Binder | SPOT peptide array binding signal intensity
11 | B1 | 21

biological target: ScCyk3; assay: as above
In short: as §1

Row | Binder | SPOT peptide array binding signal intensity
12 | B1 | 28.5

biological target: ScFus1; assay: as above
In short: as §1

Row | Binder | SPOT peptide array binding signal intensity
13 | B1 | 328

biological target: ScHof1; assay: as above
In short: as §1

Row | Binder | SPOT peptide array binding signal intensity
14 | B1 | 3

biological target: ScHse1; assay: as above
In short: as §1

Row | Binder | SPOT peptide array binding signal intensity
15 | B1 | 1080

biological target: ScLsb1; assay: as above
In short: as §1

Row | Binder | SPOT peptide array binding signal intensity
16 | B1 | 2

biological target: ScLsb2; assay: as above
In short: as §1

Row | Binder | SPOT peptide array binding signal intensity
17 | B1 | ≤ 0

biological target: ScLsb3; assay: as above
In short: as §1

Row | Binder | SPOT peptide array binding signal intensity
18 | B1 | 639

biological target: ScLsb4; assay: as above
In short: as §1

Row | Binder | SPOT peptide array binding signal intensity
19 | B1 | 92

biological target: ScMyo3; assay: as above
In short: as §1

Row | Binder | SPOT peptide array binding signal intensity
20 | B1 | 2.5

biological target: ScMyo5; assay: as above
In short: as §1

Row | Binder | SPOT peptide array binding signal intensity
21 | B1 | 4.5

biological target: ScNbp2; assay: as above
In short: as §1

Row | Binder | SPOT peptide array binding signal intensity
22 | B1 | 556

biological target: ScPex13; assay: as above
In short: as §1

Row | Binder | SPOT peptide array binding signal intensity
23 | B1 | 54.2

biological target: ScRvs167; assay: as above
In short: as §1

Row | Binder | SPOT peptide array binding signal intensity
24 | B1 | 71.7

biological target: ScSho1; assay: as above
In short: as §1

Row | Binder | SPOT peptide array binding signal intensity
25 | B1 | 1040

biological target: ScSla1-D1-D2; assay: as above
In short: as §1

Row | Binder | SPOT peptide array binding signal intensity
26 | B1 | 290

biological target: ScSla1-D3; assay: as above
In short: as §1

Row | Binder | SPOT peptide array binding signal intensity
27 | B1 | 58.2

biological target: SpAbp1-D1; assay: as above
In short: as §1

Row | Binder | SPOT peptide array binding signal intensity
28 | B1 | 85.5

biological target: SpBbc1; assay: as above
In short: as §1

Row | Binder | SPOT peptide array binding signal intensity
29 | B1 | 1

biological target: SpBzz1-D1; assay: as above
In short: as §1

Row | Binder | SPOT peptide array binding signal intensity
30 | B1 | 109

biological target: SpBzz1-D2; assay: as above
In short: as §1

Row | Binder | SPOT peptide array binding signal intensity
31 | B1 | 1

biological target: SpCyk3; assay: as above
In short: as §1

Row | Binder | SPOT peptide array binding signal intensity
32 | B1 | 8.5

biological target: SpHof1; assay: as above
In short: as §1

Row | Binder | SPOT peptide array binding signal intensity
33 | B1 | 239

biological target: SpHof1-2; assay: as above
In short: as §1

Row | Binder | SPOT peptide array binding signal intensity
34 | B1 | 18

biological target: SpHof1-3; assay: as above
In short: as §1

Row | Binder | SPOT peptide array binding signal intensity
35 | B1 | 327

biological target: SpHse1; assay: as above
In short: as §1

Row | Binder | SPOT peptide array binding signal intensity
36 | B1 | 458

biological target: SpLsb1; assay: as above
In short: as §1

Row | Binder | SPOT peptide array binding signal intensity
37 | B1 | 3.5

biological target: SpLsb4; assay: as above
In short: as §1

Row | Binder | SPOT peptide array binding signal intensity
38 | B1 | 816

biological target: SpMyo1; assay: as above
In short: as §1

Row | Binder | SPOT peptide array binding signal intensity
39 | B1 | 7

biological target: SpNbp2; assay: as above
In short: as §1

Row | Binder | SPOT peptide array binding signal intensity
40 | B1 | 484

biological target: SpPex13; assay: as above
In short: as §1

Row | Binder | SPOT peptide array binding signal intensity
41 | B1 | 26

biological target: SpRvs167; assay: as above
In short: as §1

Row | Binder | SPOT peptide array binding signal intensity
42 | B1 | 20

biological target: SpSla1-D1-D2; assay: as above
In short: as §1

Row | Binder | SPOT peptide array binding signal intensity
43 | B1 | ≤ 0

biological target: SpSla1-D3; assay: as above
In short: as §1

Row | Binder | SPOT peptide array binding signal intensity
44 | B1 | 19
